# Measured values reported in ChEMBL document CHEMBL1857833, “Screening and optimization of specific chemical series against human African Trypanosomiasis (HAT)”.
# Screen size: about 4,400 compounds; about 390 (8.9%) showed an effect of 50% or more. The sample holds strong results, similar compounds and a random draw of the others, so the mix is not that of the screen.
# System: Trypanosoma brucei
# Experiment: DNDI: Inhibition of Human African Trypanosomiasis, SBRI 427, in vitro at 2 ug.mL-1
# Format: functional
row,Structure (SMILES),% inhibition [%]
1,Cc1ccc(/C(=N/O)N2CCCCCC2)c(Oc2cccc(C(C)C)c2)n1,14
2,COCC(C)N/C(=N\O)c1cccnc1Oc1ccccc1OCc1ccccc1 (stereo not drawn),-7
3,CN(Cc1coc(-c2ccco2)n1)C1CCCCC1,11
4,O/N=C(/c1cccnc1Oc1ccc(F)cc1Cl)N1CCCc2ccccc21,100
5,CC1CCc2ccccc2N1/C(=N\O)c1cccnc1OCC(C)(C)C (stereo not drawn),84
6,CCOc1ccccc1-c1nc(CNCc2cc(OC)c(OC)c(OC)c2)co1,8
7,COc1cccc(CN/C(=N\O)c2ccnc(Oc3cccc4cccnc34)c2)c1,35
8,CCOc1ccc(Oc2cc(/C(=N/O)NCc3ccccc3OC)ccn2)cc1,0
9,COc1ccc(CCN(C)Cc2coc(-c3cc(OC)c(OC)c(OC)c3)n2)cc1OC,9
10,O/N=C(/c1ccc(Oc2ccc(-n3ccnc3)cc2)nc1)N1CC=CC1,16
11,Cc1ccccc1-c1nc(CNC[C@@H]2CCCO2)co1,-1
12,Cc1ccc(/C(=N/O)N(C)Cc2cccnc2)c(Oc2cccnc2)n1,10
13,Cc1ccc(/C(=N/O)NCc2ccccn2)c(OCc2cccc(F)c2)n1,-1
14,CC(NCc1coc(-c2ccc(C(F)(F)F)cc2)n1)C1CCCCC1 (stereo not drawn),7
15,C=CCN1CCN(/C(=N\O)c2cccnc2OCC(F)(F)F)CC1,7
16,Fc1cccc(-c2nc(CNCc3cccc4ccccc34)co2)c1,17
17,COc1cc(C)ccc1Oc1nc(C)ccc1/C(=N/O)NCC1CCCO1 (stereo not drawn),15
18,COc1ccc(Oc2ncccc2/C(=N/O)NCc2ccccc2OC)cc1,94
19,Cc1cc(C)cc(CN/C(=N\O)c2cccnc2OCC(C)C)c1,92
20,Cc1ccc(/C(=N/O)N(C)c2ccccc2)c(Oc2cccc(F)c2)n1,86
21,CC(C)c1cccc(Oc2cc(/C(=N/O)N3CCC4CCCCC4C3)ccn2)c1 (stereo not drawn),9

row,Structure (SMILES),% inhibition [%]
1,CCOc1ccccc1-c1nc(CNC23C[C@H]4C[C@@H](C2)C[C@@H](C3)C4)co1,9
2,CCc1ccc(Oc2ncccc2/C(=N/O)NCc2ccccc2C)cc1,99
3,O/N=C(/c1ccc(Oc2ccc(Cl)cc2)nc1)n1ccnc1,0
4,CCOc1ccc(Oc2cc(/C(=N/O)NCC(C)(C)C)ccn2)cc1,43
5,Brc1ccccc1-c1nc(CNC23C[C@H]4C[C@@H](C2)C[C@@H](C3)C4)co1,48
6,Clc1ccc(-c2nc(CNCc3ccncc3)co2)c(Cl)c1,9
7,FC(F)(F)c1cccc(N2CCN(Cc3coc(-c4cccc5ccccc45)n3)CC2)c1,6
8,CCC(CC)N/C(=N\O)c1ccc(Oc2ccc(Cl)cc2)nc1,96
9,O/N=C(/c1ccc(Oc2cc(Cl)ccc2Cl)nc1)N1CCN(C2CCCC2)CC1,22
10,CC(=O)c1ccc(N2CCN(Cc3coc(-c4ccc(F)cc4)n3)CC2)cc1,-5
11,O/N=C(/c1cccnc1Oc1ccc(-n2cncn2)cc1)N1CCCc2ccccc21,10
12,Fc1ccc(N2CCN(Cc3coc(-c4ccco4)n3)CC2)cc1,13
13,Cc1ccc2cccc(Oc3cc(/C(=N/O)NCc4cccs4)ccn3)c2n1,6
14,CCOC(=O)C1CCCCN1Cc1coc(-c2cccc(OCC)c2)n1 (stereo not drawn),2
15,Cc1cc(N2CCN(Cc3coc(-c4ccccc4Cl)n3)CC2)c2ccccc2n1,7
16,CCOc1cccc(-c2nc(Cn3ccnc3CC)co2)c1,-10
17,COc1cccc(-c2nc(Cn3ccnc3C)co2)c1,31
18,O/N=C(\NC1CCC1)c1cccnc1Oc1ccccc1OCc1ccccc1,97
19,COc1ccc(-c2nc(CNCc3c(OC)cccc3OC)co2)cc1,17
20,COc1ccccc1Oc1ncccc1/C(=N/O)NCc1c(F)cccc1F,28
21,O/N=C(\NC1CCC1)c1ccc(Oc2ccc3oc4ccccc4c3c2)nc1,94

row,Structure (SMILES),% inhibition [%]
1,Cc1ccc(Oc2ncccc2/C(=N/O)N2CC=CCC2)c2c1CCC2,14
2,COc1cccc(-c2nc(Cn3cnc(-c4ccccc4)c3)co2)c1,-15
3,C#CC1(NCc2coc(-c3ccccc3Cl)n2)CCCCC1,-12
4,Cc1cccc(CNCc2coc(-c3ccccc3Br)n2)c1,-1
5,COc1ccccc1CN/C(=N\O)c1ccc(C)nc1Oc1ccc(C)cc1C,40
6,CC(C)c1ccc(NCc2coc(-c3ccc(F)cc3)n2)cc1,7
7,Cc1ccccc1-c1nc(CN2CCN(c3ccc(F)cc3)CC2)co1,-10
8,O/N=C(/c1cccnc1Oc1ccc(F)c(Cl)c1)N1CCN(c2ccc(F)cc2)CC1,-10
9,Clc1ccccc1-c1nc(CN2CCCCCCC2)co1,14
10,Cc1ccc(/C(=N/O)N2CCC3CCCCC3C2)c(Oc2cccc(F)c2)n1 (stereo not drawn),16
11,CCc1ccc(Oc2ccc(/C(=N/O)NC3CCCC3)cn2)cc1,78
12,CSc1ccc(Oc2nc(C)ccc2/C(=N/O)NCc2ccc(C)o2)cc1C,12
13,COc1cc(-c2nc(Cn3cnc(C)c3)co2)cc(OC)c1OC,-15
14,CN(Cc1cccnc1)/C(=N\O)c1ccnc(Oc2cccc(F)c2)c1,2
15,CCCCN(CCCC)CCCNCc1coc(-c2ccc(C)cc2)n1,53
16,CSc1ccc(Oc2nc(C)ccc2/C(=N/O)NCc2ccco2)cc1,-3
17,N#CCCN(Cc1coc(-c2ccc(C(F)(F)F)cc2)n1)CC1CCCO1 (stereo not drawn),-3
18,CCOc1ccccc1-c1nc(CN(c2ccccc2)C2CCCCC2)co1,-3
19,Cc1cc(C)cc(Oc2ccc(/C(=N/O)NC3CCCCC3)cn2)c1,99
20,CN(Cc1ccco1)/C(=N\O)c1ccc(Oc2cc(Cl)ccc2Cl)nc1,-12
21,COc1ccc(-c2nc(CNCC3CCCCC3)co2)cc1,10
